Caspase-7 inhib – allosteric or competitive inhibitors of human caspase-7 | P55210 | recombinant caspase-7, Ac-DEVD-AFC fluorescence rate | Potency, µM (series often up to 57.5 µM), usual class: inhibitors | hit rate 0.02% among 75,000; active = well fitted inhibition curve with a large enough effect in the main read-out, with a control signal flat, not every such curve was filed as active; inconclusive = small, poorly fitted or top-dose-only effect, or a change in a side signal
HBB splice mod – alters splicing of the hemoglobin beta chain; HBB splicing reporter cell assay, activation; EGFP reporter with mutant IVS2-654 intron; response scale: normalised to 500 nM splice-correcting PNA; Potency, µM (top dose mostly 46.1 µM), actives largely listed as activators; hit rate 0.06% among 65,000; AID 925
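Compounds were applied for 2 days to HeLa EGFP-654 cells, 500/well in Optimem with 2% FCS. The reporter's EGFP is disrupted by mis-splicing of beta-globin intron IVS2-654. Readout: summed well GFP fluorescence from 488 nm laser scanning; reference was 500 nM antisense […] 654 PNA.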
GBA mod – modulators of human glucocerebrosidase. AID 360. P04062. purified enzyme, resorufin glucoside fluorescence (screen aimed at inhibitors), 20 min. Potency, µM. hit rate 1.1% among 48,000; in the data active = potency below about 15 µM; inconclusive = mostly about 16 µM to 33 µM;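 also: the screen sought inhibitors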
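Normal human glucocerebrosidase (0.2 nM final) was assayed with resorufin β-D-glucopyranoside (30 uM final) in 50mM citric acid/KH2PO4, 10mM sodium taurocholate, 0.01% tween-20, pH 5.9. Compounds were titrated; fluorescence (Ex 548, Em 600) read after 20 min at RT.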
Casp1 inh – caspase-1 (human) inhibition, allosteric or competitive; P29466; Caspase-1 enzyme, Ac-WEHD-AFC fluorogenic rate; Potency, µM (highest dose often 57.5 µM), actives largely listed as inhibitors; hit rate 0.03% among 75,000; AID 900
GFP derepression – derepresses silenced GFP locus in mouse C127i cells; mouse C127i GFP locus derepression, cytometry, 30 h; Potency, µM (series often up to 46.1 µM); hit rate 0.09% among 68,000; AID 597
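Murine C127i mammary cells carrying a silenced, stably integrated CMV-driven GFP reporter were treated with compound for 30 hours at 37 C. After PBS washes, GFP-positive cells were counted by laser-scanning microplate cytometry.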
Ub-GFP proteasome – proteasome inhibitors stabilizing ubiquitin-GFP reporter; Ubiquitin-GFP reporter cells, proteasome inhibition, GFP fluorescence; response scale: untreated = 0%, 10 µM MG-132 = 100%; Potency, µM (highest dose often 45.9 µM), hits mostly activators; 67,000 tested, under 10 active; AID 526; active = well fitted activation curve with a large enough effect, not every such curve was filed as active; inconclusive = small, poorly fitted or top-dose-only effect, or another doubt; inactive = no such curve, though single readings can be large or run the other way
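U2OS Ub(G76V)-GFP reporter; O/N plating, 0.5% FBS; cpd 46 uM–2.9 nM, 4 h, 37 °C; GFP+ cell count, 488/515 nm; norm. to basal vs 10 uM MG-132; CRC fit.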
A number is an active result; i = inactive; ? = inconclusive; nt = not tested or not shown; [ ] = another dose, or the depositor's remark. The sample as a whole holds a higher share of hits than the screen did. Unless noted, calls follow the shape of the dose curve; as a rule, active = well fitted curve in the direction sought with a large enough effect; inconclusive = small, poorly fitted or top-dose-only effect, or another doubt; inactive = no such curve, though single readings can be large; an effect the other way counts as inactive or inconclusive.

SMILES | Caspase-7 inhib | HBB splice mod | GBA mod | Casp1 inh | GFP derepression | Ub-GFP proteasome
CCC(C)Sc1nc2c(c(=O)[nH]c(=O)n2C)n1CCc1ccccc1 (stereo unspecified) | i | i | i | i | i | i
Nc1nc(CN2CCN(c3cccc(Cl)c3)CC2)nc(N2CCCc3ccccc32)n1 | i | i | 14 | i | i | i
Cc1[nH]n2c(=O)c3c(nc2c1-c1ccccc1)CCCC3 | i | i[1.84 µM] | 4.2 | i | i | i
CCN(CC)CCNC(=O)NC1CCCCC1 | i | i[0.0738 µM] | nt | i | i | i[9.17 µM]
COc1cc(-c2nnc(SCC(=O)c3ccc(C)cc3)o2)cc(OC)c1OC | i | i | i | i | i | i
COC(=O)CC(=O)Cc1nc(N)nc(Nc2ccc(C)c(C)c2)n1 | nt | nt | nt | nt | i | nt
Nn1c(SCc2nc3ccccc3[nH]2)nnc1-c1cccnc1 | i | i | nt | i | i | i
CCCn1cnc2c(c1=O)c1nc3ccccc3nc1n2Cc1ccccc1OC | i | i[0.369 µM] | i | i | i | nt
COc1cc(CCC(=O)Nc2cc(Cl)ccc2N2CCN(C)CC2)cc(OC)c1OC | i | i | nt | i | i | i
COc1ccc(NC(=O)c2ccco2)cc1NC(=O)c1cccc(OC(C)C)c1 | i | nt | 9.8 | i | i | i
CC1(C)Cc2c(sc3nc(SCC(=O)N4CCOCC4)nc(N)c23)CO1 | i | i | 14 | i | i | i
Cc1cc(NS(=O)(=O)c2ccc(NC(=O)c3ccco3)cc2)no1 | i | nt | i | i | i | i
COc1cccc(Nc2ncc3nc(-c4cccs4)c(=O)n(CCC#N)c3n2)c1 | ? | i | nt | ? | ? | 6.3µM
Cc1cccc(-n2ncc3c(NCc4cccs4)ncnc32)c1 | i | i | 14 | i | i | i
CC(C)CCNC(=O)C(c1ccco1)N(C(=O)Cn1nnc2ccccc21)c1ccc2c(c1)OCO2 (stereo unspecified) | i | nt | 8.2 | i | i | i
Cc1ccc(C)c(N2CCN(C(=O)CCCn3c(=S)[nH]c4cc5c(cc4c3=O)OCO5)CC2)c1 | i | i[0.369 µM] | 15 | i | i | i
Cc1cc(S(=O)(=O)N(C)CCc2ccccc2)ccc1-n1cnnn1 | i | i | nt | i | i | i
COc1cc(NC(=O)CN2CCN(S(=O)(=O)c3ccc(C(C)C)cc3)CC2)cc(OC)c1 | i | i | 15 | i | i | i
CC(=O)N(CCCN(C)C)CCC(C)CCC=C(C)C (stereo unspecified) | i | i[9.22 µM] | nt | i | i | i
CC1=C(C(=O)N(C)C)C(c2cccc(Cl)c2)NC(=O)N1 (stereo unspecified) | i | i | i | i | i | i
Brc1ccc2[nH]c3nc(SCCN4CCOCC4)nnc3c2c1 | i | i | 9.6 | i | i | i
Cc1nc2cc(NC(=O)N(C)c3ccc4ccccc4c3)ccc2o1 | i | i | i | i | i | i
O=C1c2ccccc2C(=O)N1Cc1nn2c(-c3ccc(Cl)cc3)nnc2s1 | i | i | 7.78 | i | i | i
O=c1c2c(nc3c(-c4ccc(Cl)cc4)c[nH]n13)CCCC2 | i | i | 6.5 | i | i | i
COc1ccc(OC)c(C2CC(=O)N3CN(c4ccccc4)CSC3=C2C#N)c1 (stereo unspecified) | i | i | nt | i | i | i
SMILES | Caspase-7 inhib | HBB splice mod | GBA mod | Casp1 inh | GFP derepression | Ub-GFP proteasome
Cc1ccc2nc3c(cc2c1)CN(Cc1ccco1)C(=NCC1CCCO1)S3 (stereo unspecified) | i | i | i | i | i | i
Cn1c(=O)[nH]c(=O)c2c1nc(SCCN1CCOCC1)n2Cc1ccccc1 | i[0.00368 µM] | i | 9 | i | i | i
CCn1c2ccccc2c2cc(NC(=O)C3CCN(S(=O)(=O)c4cccs4)CC3)ccc21 | i | i | 2.78 | i | i | i
COc1ccc(C(NC(C)=O)c2ccc3cccnc3c2O)c(OC)c1 (stereo unspecified) | i | i | nt | i | 13µM | i
CCN1C(=S)SC(=O)C1=C1C=C(C)N(CCOC)C(C)=C1 | i | i | 15 | i | i | i
CC(C)C(=O)NC(c1ccco1)c1ccc2cccnc2c1O (stereo unspecified) | i | i[9.22 µM] | nt | i | 4µM | i
O=C(Nc1nccs1)NC1CCCCC1 | i | i | i | i | i | i
Cc1cccc(N2CSC3=C(C#N)C(c4ccc(C)o4)CC(=O)N3C2)c1 (stereo unspecified) | ? | i[0.369 µM] | 15 | ? | i | i
CCCCn1c2nc3ccccc3nc2c2c(=O)n(CCC)cnc21 | i | i[0.369 µM] | 5 | i | i | nt
O=C1C(Cl)=C(NCCCN2CCOCC2)C(=O)N1CCc1ccccc1 | i | i | 11 | i | i | i
CCSc1nnc(NC(=O)c2ccc(Br)s2)s1 | i | i | 1 | i | i | i
Cc1cc(NC2CCCCC2)nc(N2CCOCC2)n1 | i | nt | nt | i | nt | nt
COCCN1Cc2cccc(C(=O)Nc3ccc(S(=O)(=O)N4CCCCCC4)cc3)c2C1=O | i | i | 15 | i | i | i
COc1ccc(N/C(N)=N/c2nc(CSc3ccc(C)cc3)cc(=O)[nH]2)cc1 | i | i | 9.7 | i | i | i
CCc1nnc(NC(=O)CSc2nnc(CNc3ccc(Cl)cc3)o2)s1 | i | i | 15 | i | i | i
COc1ccc2[nH]c(=O)c(C(c3nnnn3CC3CCCO3)N3CCc4ccccc4C3)cc2c1 (stereo unspecified) | i | nt | 14.2 | i | i | i
COc1ccc2c(c1)c(C(=O)N1CCN(C)CC1)c(C)n2-c1ccccc1 | i | nt | 12 | i | i | i
Cc1ccccc1-c1ccc2ncnc(NC3CC3)c2c1 | i | i | nt | i | i[9.22 µM] | i
Cc1cc(C)cc(C(=O)N(C)[C@H](Cc2ccc(-c3ccccc3)cc2)C(=O)N[C@@H](Cc2c[nH]c3ccccc23)C(=O)O)c1 | 31.6µM | nt | nt | i | i | i
CCc1nnc(NC(=O)CSc2nnc(Cc3ccccc3)o2)s1 | i | i | ? | i | i | i
O=C(NCc1ccco1)C(c1ccco1)N(CCc1ccccc1)C(=O)Cn1nnc2ccccc21 (stereo unspecified) | i | nt | i | i | i | i
CC(OC(=O)CCc1nc2ccccc2c(=O)[nH]1)C(=O)NCc1ccc2c(c1)OCO2 (stereo unspecified) | i | i | i | i | i | i
Cc1cccc2cc(CN(Cc3nnnn3Cc3ccco3)C3CCCC3)c3nnnn3c12 | i | i | 9.8 | i | i | i
CCOC(=O)N1CC=C2C(C#N)=C(N)C(C#N)(C#N)[C@H](c3ccc(OC(C)C)c(OCC)c3)[C@H]2C1 | i | i[0.369 µM] | i | i | i | nt
c1ccc2c(c1)CCN(c1nc3ccccc3n3cnnc13)C2 | 20µM | i | nt | i | i | i
CCCOc1ccc2oc(=O)c3c(c2c1)CCCN3C(=O)CN(C)Cc1ccccc1 | i | i | i | i | i | i
Clc1ccc(-n2ncc3c(NCc4cccs4)ncnc32)cc1 | nt | nt | nt | nt | i | nt
COc1ccc(-c2csc(NC(=O)C3CCCO3)n2)cc1 (stereo unspecified) | i | i | i | i | i | i
